Shown are actives, neighbours in structure and some others; about 4.8% of the full set was active somewhere.
Calb FLC = C. albicans growth inhibition with fluconazole, primary screen, CaCi-2 strain, Alamar Blue fluorescence; growth inhibition, % (concentration not given with the values); C. albicans CaCi-2 (fluconazole-resistant clinical isolate) + fluconazole, 48 h; AID 1979, 2009; hit rate 0.57% among 300,000;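 active = growth inhibition above about 58% in most replicates, limit read from the data, passing the limit was not always enough; inconclusive = exactly half the replicates above a set limit; inactive = most replicates below a set limit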;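 note: all wells also contain fluconazole at 8 µg/ml as a sub-toxic cotreatment; 0% = median of DMSO wells and 100% = median of geldanamycin control wells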
Beta apoptosis = inhibitors of cytokine-induced beta cell apoptosis, primary screen, luminescence | INS-1E cytokine-induced death, ATP luminescence, 48 h; percent of positive-control rescue, neutral wells zero | protection from apoptosis, % (no concentration beside the values) | hit rate 0.8% among 300,000 | AID 435005, 2010;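 active = Every replicate reaches about 75%, or at least half do and their mean reaches it too, limit read from the data; inconclusive = At least half of replicates reach the limit but their mean does not; inactive = Under half of replicates reach the limit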;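 note: 0% = cytokine-treated negative control wells and 100% = positive control rescue; higher means more ATP so stronger rescue from cytokine killing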
CSC inhib = cancer stem cell viability inhibitors, primary screen, luminescence | AID 2717, 2010 | inhibition, % at 7.5 µM | hit rate 1.1% among 300,000 | cancer stem cell-like cells viability; in the data active = inhibition above about 75%; inconclusive = no clear call, values can overlap the other calls; tested in HMLE shEcad cells
MPTP inh = mitochondrial permeability transition pore inhibitors, primary screen, biochemical, isolated mouse mitochondria, absorbance. inhibition, % at 10 µM. hit rate 1.4% among 360,000. Ca2+ swelling absorbance, 30 min;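 active = inhibition of 50% or more, scaled per plate between neutral and stimulator controls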;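 note: 0% = DMSO wells given calcium and 100% = 1 mM EGTA wells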
Mdm2-MdmX inh = inhibitors of human Mdm2-MdmX association, primary screen, cell-based, luminescence, split luciferase, SaOS-2, uHTS. Protein Mdm4 (Homo sapiens) + E3 ubiquitin-protein ligase Mdm2 (Homo sapiens), …. hit rate 3% among 330,000. SaOS-2 split-luciferase Mdm2/MdmX complementation. inhibition, % at 8 µM. AID 485346, 2010;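 active = inhibition of at least 50% at 8 µM in the primary screen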
Target sequence (O15151 whole entry, looked up): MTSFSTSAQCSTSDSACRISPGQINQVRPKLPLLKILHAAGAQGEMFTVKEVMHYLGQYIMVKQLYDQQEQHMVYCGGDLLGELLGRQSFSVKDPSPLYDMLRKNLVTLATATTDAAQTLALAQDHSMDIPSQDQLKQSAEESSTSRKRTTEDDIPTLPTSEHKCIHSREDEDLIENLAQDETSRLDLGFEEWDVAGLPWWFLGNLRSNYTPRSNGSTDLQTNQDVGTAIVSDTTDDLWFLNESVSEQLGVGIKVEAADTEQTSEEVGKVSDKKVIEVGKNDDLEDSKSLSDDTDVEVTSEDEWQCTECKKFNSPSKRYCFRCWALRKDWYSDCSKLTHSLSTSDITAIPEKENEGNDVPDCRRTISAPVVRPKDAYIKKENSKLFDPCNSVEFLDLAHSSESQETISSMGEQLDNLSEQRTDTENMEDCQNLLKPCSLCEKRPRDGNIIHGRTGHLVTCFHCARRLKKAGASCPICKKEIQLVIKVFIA
Target sequence (Q00987 whole entry, looked up): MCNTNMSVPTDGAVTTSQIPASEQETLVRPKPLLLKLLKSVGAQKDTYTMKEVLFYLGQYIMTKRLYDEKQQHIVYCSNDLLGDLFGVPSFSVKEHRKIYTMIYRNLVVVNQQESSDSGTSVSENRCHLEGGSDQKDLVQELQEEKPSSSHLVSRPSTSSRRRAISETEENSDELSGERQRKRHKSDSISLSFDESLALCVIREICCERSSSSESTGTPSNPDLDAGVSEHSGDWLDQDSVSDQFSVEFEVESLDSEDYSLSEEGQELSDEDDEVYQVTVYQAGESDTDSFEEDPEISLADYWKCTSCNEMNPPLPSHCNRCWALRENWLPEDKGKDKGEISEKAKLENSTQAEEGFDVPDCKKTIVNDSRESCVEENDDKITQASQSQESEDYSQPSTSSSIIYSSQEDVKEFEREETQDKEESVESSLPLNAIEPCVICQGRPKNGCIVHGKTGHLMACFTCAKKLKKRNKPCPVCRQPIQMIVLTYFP
Mdm2 MdmX conf = Mdm2-MdmX complex disruptors, retested hits, confirmation, luminescence, single concentration; Mdm2-MdmX binding, luminescent assay; shares compounds with Mdm2-MdmX inh; inhibition, % at 8 µM; hit rate 55% among 10,000; in the data active = inhibition above about 40%
Full FLuc ctr = full-length luciferase signal inhibition, confirmation, counter-screen for Mdm2/MdmX interaction inhibitor project, cell-based, single concentration, SaOS-2 | inhibition, % at 8 µM | SaOS-2 full-length luciferase counterscreen, luminescence | shares compounds with Mdm2-MdmX inh | hit rate 77% among 6,200 | AID 504607, 2011;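 active = mean inhibition at 8 µM reaching about 37%, which flags the compound as non-specific, limit read from the data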;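 note: p53-null SaOS-2 cells with luciferase driven by a doxycycline-inducible promoter; compound on cells about two nights before reading with doxycycline added after day one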
Active calls of the source: *; ? = inconclusive; . = no result shown.

SMILES	Calb FLC	Beta apoptosis	CSC inhib	MPTP inh	Mdm2-MdmX inh	Mdm2 MdmX conf	Full FLuc ctr
COC(=O)CSc1nc2ccc(NC(=O)CSc3nnnn3Cc3ccccc3)cc2s1	21	6	2	0	94*	32	.
CC(=O)Oc1ccccc1C1=NN(C(=O)/C=C/c2ccccc2)C(c2ccccc2)C1 (configuration not stated)	-7	17	32	0	51*	6	.
CC(C)(C)n1nnnc1C(c1cccs1)N(Cc1ccc(Cl)cc1)CC1CCCO1 (configuration not stated)	-2	7	27	0	56*	57*	70*
O=C(Nc1cccc(S(=O)(=O)N2CCCC2)c1)c1cc(=O)[nH]c2ccccc12	.	-4	.	1	17	.	.
CCN(CC)CCCN(C(=O)c1ccc(OC)cc1)c1nc(-c2ccc(OC)cc2)cs1	7	-1	18	2	50*	40*	58*
CC1(C)CC(=O)c2sc(NC(=O)c3ccccc3)nc2C1	3	5	-6	.	-122	.	.
COc1ccc(S(=O)(=O)Nc2ccc3c(c2)C(=O)N([C@H](C)CO)C[C@H](C)[C@@H](CN(C)Cc2ccncc2)OCCCC[C@@H](C)O3)cc1	.	.	.	1	.	.	.
CC(=O)Oc1ccc2nc(/C=C/c3ccccc3)oc(=O)c2c1	-3	2	9	0	12	.	.
OCCNC(=S)NCCc1ccccc1	-7	5	4	-2	-20	.	.
NC(=O)c1cnc(Cc2c[nH]c3ccccc23)c(I)c1	.	.	.	-1	.	.	.
CN1CCN(CCCNC(=O)c2ccc(/C=C3\Oc4ccccc4N(Cc4ccccc4F)C3=O)cc2)CC1	32	5	13	0	92*	12	.
COc1ccc(/C(N)=N/OC(=O)C2CCC(=O)N2S(=O)(=O)c2ccc(C)cc2)cc1OC (configuration not stated)	4	1	.	0	74*	55*	76*
Cc1nn(Cc2ccc(Cl)cc2Cl)c(C)c1NC(=O)c1nn(C)cc1Cl	-7	-6	-7	-2	13	.	.
COc1ccc(N/N=C(/N=Nc2nc(C)cc(=O)[nH]2)c2ccccc2)cc1	-12	91*	4	1	54*	77*	31
COc1cccc(/C=N/NC(=O)c2c(C)nc3ccc(Br)cn23)c1O	109*	82*	89*	5	67*	74*	32
Cc1ccc(-c2cc(NC(=O)CCl)n(-c3ccccc3)n2)cc1	-3	-16	96*	-1	92*	19	.
Cn1nnnc1Sc1ncnc2scc(-c3cccc(C(F)(F)F)c3)c12	.	-2	.	0	100*	99*	53*
CN=c1scc(-c2ccccc2F)n1/N=C/c1ccc[nH]1	3	8	32	2	94*	98*	21
C=C[C@H](CC(C)C)N(Cc1ccccc1)S(=O)(=O)N(Cc1ccccc1)[C@@H](C=C)CC(C)C	.	84*	16	1	83*	21	.
Cc1ccc(Nc2nnc(SCC(=O)Nc3ncc(S(=O)(=O)c4ccc([N+](=O)[O-])cc4)s3)s2)cc1	-2	1	.	3	62*	16	.
O=C(OCc1c(-c2ccccc2)ncc2ccccc12)c1cccc(Br)c1	.	7	34	-1	38	.	.
CN1CCN(CCCOc2ccc(-c3ccccc3)cc2)CC1	-3	19	49	4	-29	.	.
O=C(CCl)N(c1ccccc1)C1CCS(=O)(=O)C1 (configuration not stated)	-4	-4	52	1	99*	93*	55*
Nc1ncnc(N)c1NC(=O)c1cc(Cl)c(OCc2ccccc2)c(Cl)c1	.	.	.	1	.	.	.
COc1ccc(S(=O)(=O)N2c3cc(C)ccc3OCC2C(C)(C)C)cc1 (configuration not stated)	3	4	47	2	56*	61*	63*
SMILES	Calb FLC	Beta apoptosis	CSC inhib	MPTP inh	Mdm2-MdmX inh	Mdm2 MdmX conf	Full FLuc ctr
Cc1nc(SC(C)C(=O)NCC2CCCO2)c2cc(-c3ccccc3)sc2n1 (configuration not stated)	-7	1	48	1	97*	96*	55*
O=C1COc2ccccc2N1Cc1c(F)cccc1Cl	-6	-3	-6	0	18	.	.
CCC(=O)N1CCCN(S(=O)(=O)c2ccc(C)cc2)C1c1ccc(OC)cc1 (configuration not stated)	1	4	.	-1	-19	.	.
O=C(O)c1ccc(NC(=S)NC(=O)c2ccc(-c3ccccc3)cc2)cc1	84*	8	-11	0	-30	.	.
NC(=O)NC(=O)COC(=O)/C=C/c1cccc(Br)c1	1	-11	-18	0	13	.	.
CCc1nc2ccc(C(=O)N(C)CCN(C)C)cn2c1N(C)Cc1cc2ccccc2s1	.	.	.	-1	.	.	.
CCc1ccc(NC(=O)/C(C#N)=C/c2cn(CC(=O)O)c3ccccc23)cc1	4	-4	-2	-1	0	.	.
O=C(Nc1ccc(Br)cc1F)c1ccncc1	-7	-1	-6	-3	17	.	.
Oc1c(C(Nc2ccccn2)c2cccnc2)cc(Cl)c2cccnc12 (configuration not stated)	-4	85*	-3	0	31	.	.
Cc1ccc(C(=O)N2CCN(c3ncnc4c3cnn4-c3ccccc3)CC2)cc1	17	6	-11	6	82*	58*	68*
CCCc1nc(SCC(=O)Nc2nnc(SCC)s2)c2c(=O)n(C)c(=O)n(C)c2n1	-8	29	31	7	13	.	.
COc1ccc2cc3c(N)nn(C(=O)C4CCC(C(C)(C)C)CC4)c3nc2c1 (configuration not stated)	7	-27	59	30	94*	88*	11
COc1ccc2c(C(=O)CCl)c[nH]c2c1	62	-35	-3	3	57*	53*	24
Cc1cc(C)nc(NS(=O)(=O)c2ccc(NC(=O)c3cccs3)cc2)n1	16	-2	-3	-2	8	.	.
O=C(N/N=C/c1cc([N+](=O)[O-])ccc1O)c1cccc(NC(=O)c2cccc(Cl)c2)c1	-7	81*	14	6	51*	50*	41*
CCc1nn(CC(=O)NC2CCN(Cc3ccccc3)CC2)c(=O)c2cc3cc(F)ccc3n12	-2	3	5	-2	58*	20	.
